Compound activity deposited in PubChem BioAssay by National Center for Advancing Translational Sciences (NCATS).
Vaccinia mCherry – inhibitors of vaccinia virus infection (mCherry reporter signal); Potency, µM (doses to about 36.5 µM), for the others: top-dose activity change, negative = inhibition, usual class: inhibitors; Vaccinia virus mCherry reporter infection, fluorescence; AID 720579; 310,000 tested, 0.63% active; calls by dose curve; tested in A549 cells; also: nearly all actives have a fitted effect of over 35% in size
MARV entry inh – blocks Marburg virus binding to or entry into cells; Marburg virus pseudotyped entry inhibition, cell reporter; Potency, µM (highest dose often 37.8 µM), inactives show at the highest dose activity change, negative = inhibition, usual class: inhibitors; 300,000 tested, 1.8% active; calls by dose curve; tested in HEK293 cells
HCV inh – blocks hepatitis C virus. Huh7.5.1 HCVcc-Cre infection, luciferase reporter, 44 h. Potency, µM (doses to about 41.8 µM), for inactives: at the top dose activity change, negative = inhibition, hits mostly inhibitors. 340,000 tested, 3.4% active. AID 651820; active = well fitted inhibition curve with a large enough effect; inconclusive = small, poorly fitted or top-dose-only effect, or another doubt; inactive = no such curve, though single readings can be large or run the other way
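Antiviral activity was scored by luciferase reporter output from cells infected with HCVcc-Cre (~0.5 moi) in presence of compound, 44 h infection period, cells seeded 1,000/well 4 h prior.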
FMDV antiviral – foot and mouth disease virus antiviral activity | Potency, µM (doses to about 57.9 µM), without a hit: at the highest dose activity change, negative = inhibition, most hits filed as inhibitors | FMDV antiviral cell-based qHTS | 410,000 tested, 1.2% active; calls by dose curve; tested in HEK293T cells; also: read-out not given here; nearly all actives have a fitted effect of over 45% in size
Vaccinia Venus – vaccinia inhibition (Venus reporter). Vaccinia virus Venus reporter expression, fluorescence. Potency, µM (titrated, usually from 36.5 µM), for the others: at the top dose activity change, negative = inhibition, hits mostly inhibitors. 330,000 tested, 0.46% active; calls by dose curve; tested in A549 cells; also: nearly all actives have a fitted effect of over 30% in size
Lassa entry inh – inhibitors of Lassa virus binding or cell entry | Lassa virus pseudotype entry inhibition, cell reporter | Potency, µM (doses to about 37.9 µM), for the others: at the top dose activity change, negative = inhibition, actives largely listed as inhibitors | 300,000 tested, 1.2% active; calls by dose curve; tested in HEK293 cells; also: nearly all actives have a fitted effect of over 50% in size
An asterisk follows results filed as active; [ ] = remark or other dose. Sampled rows, rich in hits. Any-hit rate of the full collection: about 5.3%. % is scaled to controls: 0 for no effect and ±100 for the full control effect; potency is read from the fitted curve at half-maximal effect.

Results for CC1CCn2c(nc3cc(C(=O)NCCc4ccccc4)ccc32)C1 (centres undefined) ?
Vaccinia mCherry: -11%[7.34 µM]; FMDV antiviral: 0%; Vaccinia Venus: -3%[7.34 µM]; Lassa entry inh: -14%[46.1 µM]

What do the screens show for `Nc1[nH]nc2nc(NCc3ccccc3)c3c(c12)CCN(Cc1ccccc1)C3`?
Vaccinia mCherry: -19%; MARV entry inh: inconclusive; HCV inh: -23%; FMDV antiviral: -22%; Vaccinia Venus: 0%; Lassa entry inh: 13µM*

How did O=C(NNc1ccccc1)c1ccc(Cl)c(Cl)c1 do in these assays?
Vaccinia mCherry: -9%; MARV entry inh: 7.1µM*; HCV inh: inconclusive; FMDV antiviral: 18%; Vaccinia Venus: -9%; Lassa entry inh: inconclusive

Results for O=C(Nc1cccc(S(=O)(=O)N2CCCC2)c1)c1ccc2c(c1)OCO2 ?
Vaccinia mCherry: -10%; MARV entry inh: 0%; HCV inh: -7%; FMDV antiviral: -7%; Vaccinia Venus: -9%; Lassa entry inh: -9%

What do the screens show for `c1ccc(Cn2ncc3c(Nc4ccccc4)ncnc32)cc1`?
HCV inh: inconclusive; FMDV antiviral: -19%

How did Cc1cc(N/N=C/c2cccc(Cl)c2)nc(NCc2ccccc2)n1 do in these assays?
Vaccinia mCherry: inconclusive; MARV entry inh: 18µM*; HCV inh: 13µM*; FMDV antiviral: -21%; Vaccinia Venus: inconclusive; Lassa entry inh: inconclusive

How did Nc1nc(-c2ccc3c(c2)OCCO3)cs1 do in these assays?
Vaccinia mCherry: -18%[1.46 µM]; MARV entry inh: -16%; HCV inh: inconclusive; FMDV antiviral: 34%; Vaccinia Venus: 7.1µM*; Lassa entry inh: 7%

How did CCOC(=O)C1(c2ccccc2)CCN(CCC(=O)Nc2cccc(Br)c2)CC1 do in these assays?
Vaccinia mCherry: inconclusive; MARV entry inh: 2.8µM*; HCV inh: 11µM*; FMDV antiviral: -33%; Vaccinia Venus: inconclusive; Lassa entry inh: 13µM*

Results for COc1ccc(S(=O)(=O)N(CC(=O)N2CCc3ccccc3C2)c2ccc(C)cc2)cc1 ?
Vaccinia mCherry: -13%; MARV entry inh: -21%[46.1 µM]; FMDV antiviral: 33%; Vaccinia Venus: -10%; Lassa entry inh: 6.3µM*

Results for COc1cc(CNCc2ccco2)ccc1OCc1ccccc1 ?
Vaccinia mCherry: 0%; MARV entry inh: inconclusive; HCV inh: 11µM*; Vaccinia Venus: -7%; Lassa entry inh: -18%

What do the screens show for `O=C1C=CCC(/C=C/c2ccccc2)O1` (centres undefined)?
Vaccinia mCherry: inconclusive; MARV entry inh: 8.2µM*; HCV inh: -6%[8.37 µM]; FMDV antiviral: inconclusive; Vaccinia Venus: 0.89µM*; Lassa entry inh: inconclusive

What do the screens show for `COc1ccc(/C=N\NC(=O)c2ccc(F)cc2)cc1COc1ccccc1C(N)=O`?
Vaccinia mCherry: -22%; MARV entry inh: inconclusive; HCV inh: inconclusive; FMDV antiviral: inconclusive; Vaccinia Venus: -15%; Lassa entry inh: -20%

What do the screens show for `CC(NCC(O)COc1ccc(Br)cc1)c1ccccc1` (centres undefined)?
HCV inh: inconclusive; FMDV antiviral: 1%

What do the screens show for `COc1ccc(NC(=O)c2c(-c3ccccc3)noc2C)c(OC)c1`?
Vaccinia mCherry: inactive; MARV entry inh: -25%; HCV inh: -28%; Vaccinia Venus: -18%; Lassa entry inh: -2%

What do the screens show for `Cc1cc(C)c(O)c(-c2cc(C(=O)Nc3ccc(S(=O)(=O)N4CCOCC4)cc3)[nH]n2)c1`?
Vaccinia mCherry: 10µM*; MARV entry inh: inconclusive; HCV inh: 10µM*; FMDV antiviral: inconclusive; Vaccinia Venus: 13µM*; Lassa entry inh: inconclusive

What do the screens show for `C[C@]12CC[C@@H]3c4cc(O)c(O)cc4CC[C@H]3[C@@H]1CC[C@@H]2O`?
Vaccinia mCherry: -9%; HCV inh: 13µM*; FMDV antiviral: -4%; Vaccinia Venus: -25%

What do the screens show for `CCS(=O)(=O)c1nnnn1-c1ccccc1S(C)(=O)=O`?
Vaccinia mCherry: inconclusive; MARV entry inh: inconclusive; FMDV antiviral: 40µM*; Vaccinia Venus: inconclusive; Lassa entry inh: 20%[14.3 µM]

What do the screens show for `COc1ccc(O[C@H]2C=C[C@@H](c3ccccc3)O[C@@H]2CO/N=C2/[C@H]3CCn4c(=O)n(-c5ccccc5)c(=O)n4[C@H]3[C@H](O)[C@@H]3O[C@H]23)cc1`?
MARV entry inh: 5%[14.2 µM]

How did COc1cc(/C=C2\COC/C(=C\c3ccc(O)c(OC)c3)C2=O)ccc1O do in these assays?
Vaccinia mCherry: inconclusive; MARV entry inh: inconclusive; HCV inh: 11µM*; FMDV antiviral: 18µM*; Vaccinia Venus: inconclusive; Lassa entry inh: inconclusive

What do the screens show for `COc1ccc(N2CC(C(=O)Nc3ccccc3N3CCCC3)CC2=O)c(OC)c1` (centres undefined)?
Vaccinia mCherry: inconclusive; MARV entry inh: inconclusive; HCV inh: 8.9µM*; FMDV antiviral: -11%; Vaccinia Venus: inconclusive; Lassa entry inh: 0%

What do the screens show for `CC(=O)Nc1cccc(-c2csc(N)n2)c1`?
Vaccinia mCherry: -6%; HCV inh: 7%; FMDV antiviral: 15%; Vaccinia Venus: -18%

Results for c1ccc(COC(CN2CCCCCC2)CN2CCCCCC2)cc1 ?
HCV inh: 10µM*; FMDV antiviral: -6%

How did Cc1ccc(Sc2ccc(NC(=O)CCN3C(=O)NC4(CCCC4)C3=O)cc2)c(C)c1 do in these assays?
HCV inh: 4µM*; FMDV antiviral: inconclusive

What do the screens show for `CC(C)Cc1ccc(C(C)C(N)=NCCc2ccccc2)cc1` (centres undefined)?
Vaccinia mCherry: inconclusive; MARV entry inh: 2.2µM*; HCV inh: inconclusive; FMDV antiviral: -30%; Vaccinia Venus: -22%; Lassa entry inh: inconclusive

What do the screens show for `c1ccc(Cn2ncc3c(N4CCCCC4)ncnc32)cc1`?
MARV entry inh: 6%; HCV inh: inconclusive; FMDV antiviral: -29%; Vaccinia Venus: -21%; Lassa entry inh: 4%

What do the screens show for `Clc1ccc(-c2nnc(NCCN3CCCC3)c3ccccc23)cc1`?
HCV inh: inconclusive; FMDV antiviral: 0.89µM*

What do the screens show for `CC(C)N(C(=O)[C@H]1CC(CC(=O)NCC23CC4CC(CC(C4)C2)C3)C(=O)N2CCc3c([nH]c4ccccc34)[C@]12C)C(C)C` (some centres undefined)?
Vaccinia mCherry: inconclusive; HCV inh: 3.2µM*; FMDV antiviral: 0%; Vaccinia Venus: inconclusive

What do the screens show for `CCN(CC)c1ccc(/C=C2\NC(=O)NC2=O)cc1`?
Vaccinia mCherry: -24%; MARV entry inh: -13%; HCV inh: -12%; FMDV antiviral: 2%; Vaccinia Venus: -15%; Lassa entry inh: -4%

How did COc1ccc(/C=C/C(=O)NC(=S)Nc2ccc(C(=O)O)cc2)cc1 do in these assays?
Vaccinia mCherry: inactive; MARV entry inh: -7%; HCV inh: 28%; FMDV antiviral: -2%; Vaccinia Venus: -4%; Lassa entry inh: 12%

How did Cc1cccc(NC(=O)c2c(C)cc(C)nc2SCC(=O)Nc2c(C)cc(C)cc2C)c1 do in these assays?
Vaccinia mCherry: inactive; MARV entry inh: 8%[46.1 µM]; FMDV antiviral: -22%; Vaccinia Venus: -19%; Lassa entry inh: 6%[46.1 µM]
